L3MBTL1 block = L3MBTL1 (human) inhibition; Q9Y468; AlphaScreen L3MBTL1–H3K9me1 peptide binding; Potency, µM (top dose mostly 57.1 µM), actives largely listed as inhibitors; actives 0.66% (n = 230,000); AID 485360; further: nearly all actives have a fitted effect of over 60% in size
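L3MBTL1 (50 nM) pre-complexed 30 min with biotinylated H3(1-15)K9me1 peptide (75 nM), then compounds added for 30 min at room temperature; AlphaScreen streptavidin donor/nickel chelate acceptor beads (10 ug/mL final) read after 30 min dark incubation.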
HP1b chromo inh = HP1-beta chromodomain-methylated histone interaction inhibition | P83916 | AlphaScreen HP1-beta / biotin-H3K9me3 peptide binding | Potency, µM (series often up to 114 µM), usual class: inhibitors | actives 0.56% (n = 390,000); further: nearly all actives have a fitted effect of over 70% in size
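AlphaScreen: HP1-beta (50 nM) preformed 30 min with biotin-H3(1-18)K9me3 peptide (50 nM) in PBS pH 7.4, 0.01% Tween-20. Compound added for 30 min at RT, then streptavidin donor/nickel chelate acceptor beads (10 ug/mL) for 30 min.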
G9a block = inhibitors of human histone lysine methyltransferase G9a; G9a H3K9 monomethylation, AlphaScreen, 2 h; Potency, µM (series often up to 102 µM), actives largely listed as inhibitors; actives 8.8% (n = 350,000); AID 504332; further: nearly all actives have a fitted effect of over 75% in size
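G9a (20 nM) was preincubated 15 min with compound, then reacted 2 h at room temperature with 500 nM biotin-H3K9 peptide and 20 µM SAM. Monomethyl-H3K9 detected by AlphaScreen using anti-H3K9me1 antibody.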
JMJD2A Tudor inh = JMJD2A Tudor domain (human) inhibition | O75164 | AlphaScreen JMJD2A-Tudor / H3K4me3 peptide binding | Potency, µM (highest dose often 114 µM), most hits filed as inhibitors | actives 4.4% (n = 390,000) | AID 504339; further: nearly all actives have a fitted effect of over 50% in size
Target sequence (O75164 whole entry, looked up, the tested form may be a part): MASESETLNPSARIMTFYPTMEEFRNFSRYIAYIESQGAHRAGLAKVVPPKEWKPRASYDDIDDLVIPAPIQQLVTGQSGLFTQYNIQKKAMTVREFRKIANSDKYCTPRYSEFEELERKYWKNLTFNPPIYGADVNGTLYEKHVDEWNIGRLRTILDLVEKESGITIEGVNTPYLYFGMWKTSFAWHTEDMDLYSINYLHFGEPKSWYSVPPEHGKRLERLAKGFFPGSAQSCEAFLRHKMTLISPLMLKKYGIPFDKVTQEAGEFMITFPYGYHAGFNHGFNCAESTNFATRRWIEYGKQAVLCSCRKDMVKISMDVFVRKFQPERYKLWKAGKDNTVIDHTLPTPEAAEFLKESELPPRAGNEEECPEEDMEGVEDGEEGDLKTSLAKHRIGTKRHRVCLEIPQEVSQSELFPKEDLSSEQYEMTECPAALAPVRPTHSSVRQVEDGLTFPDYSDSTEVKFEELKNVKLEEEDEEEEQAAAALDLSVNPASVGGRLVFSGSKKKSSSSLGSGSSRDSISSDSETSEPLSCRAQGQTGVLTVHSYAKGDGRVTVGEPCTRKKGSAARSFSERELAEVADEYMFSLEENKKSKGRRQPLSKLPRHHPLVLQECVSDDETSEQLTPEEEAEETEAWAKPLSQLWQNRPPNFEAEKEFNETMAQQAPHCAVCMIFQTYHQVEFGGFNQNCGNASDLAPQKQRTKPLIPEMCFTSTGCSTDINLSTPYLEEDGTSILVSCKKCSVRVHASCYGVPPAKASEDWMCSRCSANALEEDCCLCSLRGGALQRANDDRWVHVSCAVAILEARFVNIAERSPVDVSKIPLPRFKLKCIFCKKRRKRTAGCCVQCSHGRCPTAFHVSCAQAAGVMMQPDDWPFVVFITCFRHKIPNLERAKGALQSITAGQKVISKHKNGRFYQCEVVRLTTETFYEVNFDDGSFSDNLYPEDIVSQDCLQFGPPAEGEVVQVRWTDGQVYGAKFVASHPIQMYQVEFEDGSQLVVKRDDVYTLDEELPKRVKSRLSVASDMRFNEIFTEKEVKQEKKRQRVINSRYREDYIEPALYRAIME
BAZ2B block = blocks human BAZ2B | Q9UIF8 | Potency, µM (top dose mostly 114 µM), most hits filed as inhibitors | AlphaScreen BAZ2B-H3K14Ac peptide displacement | AID 504333 | actives 4.4% (n = 360,000); further: nearly all actives have a fitted effect of over 60% in size
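Complex of BAZ2B and biotin-H3K14Ac (50 nM apiece) forms over 30 min at RT, then faces library compounds up to 110 uM for another 30 min; AlphaScreen beads added, 20 min dark incubation, luminescence read.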
PI5P4K alpha inh = blocks human PI5P4K alpha kinase activity; PI5P4Kalpha enzyme, ADP-Glo luminescence, 60 min; stronger effect = lower value; max response, %; actives 1.2% (n = 330,000); AID 652105; active means max response of -50% or lower; inconclusive means between -30% and -50%; inactive means -30% or higher; further: value at the top dose of about 77 µM
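Enzyme plus substrate dispensed, test compounds pinned in, then ATP (5 microM final) added. After 60 min at RT, ADP-Glo reagent 1 for 45 min and reagent 2 for 30 min preceded luminescence imaging.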
Hits are given with their value; n = inactive; u = inconclusive; x = no result given; ! = not active in a repeat; [ ] = remark or other dose. The list is not random: actives were taken first. Their share in the collection is about 11%. Unless noted, the call rests on the fitted dose curve; in most records, active means well fitted inhibition curve with a large enough effect; inconclusive means small, poorly fitted or top-dose-only effect; inactive means no such curve, though single readings can be large or run the other way.

SMILES	L3MBTL1 block	HP1b chromo inh	G9a block	JMJD2A Tudor inh	BAZ2B block	PI5P4K alpha inh
CN(C)CCCN(C(=O)c1ccc(Cl)s1)c1nc2cc3c(cc2s1)OCO3	x	n	u	n	u	n
CC(C)(C)c1ccc2c(S(=O)(=O)O)c(C(C)(C)C)ccc2c1	x	x	n[12.7 µM]	x	x	x
CC(C)CNC(=S)N(CCCO)Cc1cc2cc3c(cc2[nH]c1=O)OCO3	n	n	39.8µM	n	n	n
COc1ccc(NS(=O)(=O)c2cc(NC(=O)c3ccco3)ccc2N2CCCC2)cc1	n	n	39.8µM	n	n	n
COc1ccccc1-c1nnc(SCC(=O)Nc2oc(C)c3c(C)n[nH]c(=O)c23)n1C	n	n	5.01µM	n	n	n
CC(=O)c1cc(-c2ccc(F)cc2)n(CCC(=O)NCc2ccc(C)cc2)c1C	x	n	n	n	n	x
Cc1ccc(CN2CCC(N3CC(C)OC(C)C3)CC2)cc1 (stereo not drawn)	x	u	12.6µM	22.4µM	56.2µM	n
COc1ccc(CNC(=O)C2CCN(C(=O)N3CCOc4ccc(Cl)cc43)CC2)cc1	x	n	n	u	n	x
CCc1ccc(N2C(=O)CSC23C(=O)N(Cc2cccc(OC)c2)c2ccccc23)cc1 (stereo not drawn)	x	n	n	n	n	x
CCC(C)NC(=O)CN1C(=O)c2cccnc2Oc2ccc(C)cc21 (stereo not drawn)	x	n	n	50µM	n	x
COc1ccccc1NCCC(=O)OCC(=O)NC1CC1	n	n	n	n	n	n
CNc1cccc2c1C(=O)c1ccccc1C2=O	8.9µM	8.9µM	8.9µM	2.8µM	3.2µM	n
O=C(O)[C@H]1Cc2ccccc2CN1S(=O)(=O)c1ccc(F)cc1	n	n	n	n	n	n
c1ccc(CNc2ccc(N3CCOCC3)cc2)cc1	u	u	x	45µM	x	x
Cc1c(NC(=O)/C(C#N)=C/c2ccccc2)c(=O)n(-c2ccccc2)n1C	x	n	70.8µM	n	n	n
O=[N+]([O-])c1ccccc1/C=N\Nc1nccs1	n	n	n	n	n	n
COc1cccc2cc(-c3cn4c(n3)sc3cc(F)ccc34)c(=O)oc12	x	n	n	n	n	x
Cc1ccc(NC(=O)C2CCN(S(=O)(=O)c3ccc4[nH]c(=O)ccc4c3)CC2)cc1C	x	n	n	n	n	x
O=C(Nc1ccc(F)cc1)C(c1ccccc1)N1CCN(CC(=O)N2CCOCC2)CC1 (stereo not drawn)	n	n	10µM	n	n	n
CCN(CC)CCCNC(=O)CN1N=C(c2ccccc2)CCC1=O	x	n	u	n	n	x
COc1ccc(CCNC(=O)Cn2nc(C)c3c(C)n(-c4ccc(C)cc4)nc3c2=O)c(OC)c1	n	n	u	u	50µM	x
COc1ccccc1N1CCN(CCCCOc2cccc3ccccc23)CC1	n	n	45µM	u	35µM	n
CCOc1ccc(NC(=O)N2CCC(N3CCCCC3)CC2)cc1	x	n	n	n	n	x
CCOc1ccccc1NC(=O)N1CCN(Cc2cc(=O)n3nc(-c4ccc(C)cc4)sc3n2)CC1	x	n	n	n	n	x
COc1ccc(N2CCN(C3CCCN(Cc4ccc(F)c(F)c4)C3)CC2)cc1 (stereo not drawn)	n	n	45µM	u	u	n
SMILES	L3MBTL1 block	HP1b chromo inh	G9a block	JMJD2A Tudor inh	BAZ2B block	PI5P4K alpha inh
COc1cc(OC)cc(C2=Nn3c(nnc3-c3cccc(OC)c3)SC2)c1	x	x	x	n	x	x
COc1cc(/C=N/n2c(C)n[nH]c2=S)ccc1OCc1ccc(F)cc1	n	n	1.3µM	79µM	n	n
O=[N+]([O-])c1ccc(CSc2ccccn2)cc1	x	n	n	n	n	n
Cc1ccc(NS(=O)(=O)c2ccc3c(c2)CCO3)cc1C	x	x	x	n	x	x
C=CCn1c(SCc2ccccc2F)nc2cc(C(=O)O)ccc2c1=O	x	n	n	n	u	-74
C=CCn1c(-c2cc(Cl)ccc2OC)n[nH]c1=S	x	n	1.6µM	7.9µM	n	n
CCc1nnc2n1N=C(c1ccccc1)CS2	x	n	n	n	n	n
CC1CCCC(C)N1S(=O)(=O)c1ccc(NC(=O)CNCC2CCCO2)cc1 (stereo not drawn)	n	n	8.91µM	17.8µM	56.2µM	x
CN(C(=O)c1ccncc1)c1nnc(-c2ccccn2)s1	x	n	n[12.7 µM]	n	56.2µM	n
O=C(O)COCC(=O)NCc1csc2ccccc12	n	n	50.1µM	n	n	n
S=P(N1CC1)(N1CC1)N1CC1	n	u	7.9µM!	n	n	u
COc1ccc(-c2n[nH]c(=S)n2-c2ccccc2C)cc1OC	n	n	7.9µM	11µM	n	n
O=CCCCC=O	x	x	n	x	x	x
COc1ccc(CCn2c(=O)c3cccnc3n(CC(=O)Nc3ccc(C)c(F)c3)c2=O)cc1OC	x	n	n	n	n	x
COc1ccc(NC(=O)Cn2c(=O)n(Cc3ccccc3Cl)c(=O)c3cc(OC)c(OC)cc32)cc1OC	x	n	n	n	n	x
CCOC(=O)C1CCN(c2c([N+](=O)[O-])c(C(Cl)Cl)nn2-c2ccccc2)CC1	n	u	u	u	u	x
Clc1ccc(C(Cn2ccnc2)OCc2c(Cl)cccc2Cl)c(Cl)c1 (stereo not drawn)	n	n	7.9µM	u	32µM	n
NCCSC1CC(=O)N(c2ccc(Cl)c(Cl)c2)C1=O (stereo not drawn)	n	n	35µM	n	u	n
O=c1c2ccccc2sn1-c1ccccc1F	x	x	x	x	x	-106.5
CCN(Cc1cccs1)c1ncnc2ccc(-c3ccc4c(c3)OCO4)cc12	x	x	x	n	x	x

Screens from PubChem BioAssay.
